From PubChem BioAssay AID1645849 (National Center for Advancing Translational Sciences (NCATS), 2021)
Records with an inconclusive call do not appear. A call without a number means that no potency is given here. The source made the active and inactive calls. Calls follow the shape of the dose curve; as a rule, active = well fitted inhibition curve with a large enough effect in the repeat runs; inconclusive = weak or mixed curves; inactive = no such curve, though single readings can be large or run the other way.

Assay: Comparison of Janus kinase inhibitors to block the type I interferon pathway in human skeletal muscle cells: JAK inhibition assay
Conditions: IFN pathway HiBiT reporter; series mostly up to 45.9 µM
From the text: Assay Submitter: Travis B. Kinder Ph.D.
National Center for Advancing Translational Sciences (NCATS)
The family of Janus kinases (JAK1, JAK2, JAK3, TYK2) mediate signal transduction from cytokine receptors through phosphorylation and activation of intracellular signaling pathways and transcription factors. Small molecule antagonists of JAKs (jakinibs) have been developed with varying selectivity for the use in malignancies and immune regulation. […] We have assayed a library of 48 jakinibs for their ability to inhibit the JAK1/TYK2-dependent type I interferon (IFN) - major histocompatibility complex (MHC) class I pathway in human skeletal muscle cells genome-engineered to fuse a pro-luminescent HiBiT peptide to endogenous MHC class I.
The assay utilized CRISPR/Cas9 genome-engineered immortalized human myoblasts, C25cl48, where a pro-luminescent reporter HiBit was fused to the C-terminus of endogenous MHC class I allele HLA-B*08:01 (HLA-B HiBit myoblasts) (Kinder et al., 2020). […] After 24 hrs of treatment, cells were assayed by Nano-Glo HiBiT Lytic Detection System (Promega) and luminescence measured by a ViewLux 1430 Ultra HTS (Perkin Elmer). […]
7; Detector; 5 sec; Measure luminescence with ViewLux 1430 Ultra HTS (Perkin Elmer). […]

Row | SMILES | Potency
1 | CC1CCCCCC(=O)c2c(O)cc(O)cc2CC(=O)O1 (configuration not stated) | inactive
2 | CC(C)(O)/C=C\C(=O)[C@](C)(O)[C@H]1[C@H](O)C[C@]2(C)[C@@H]3CC=C4[C@@H](C=C(O)C(=O)C4(C)C)[C@]3(C)C(=O)C[C@@]12C | 5.65 µM (active)
